The record followed here is PubChem BioAssay (NCATS).

SMILES strings stand for the structures. Records with an inconclusive call do not appear. A call without a number means that no potency is given here. Values without a mark were called inactive. Calls of active or inactive are those of the source. Calls follow the shape of the dose curve; as a rule, active = well fitted inhibition curve with a large enough effect; inconclusive = small, poorly fitted or top-dose-only effect; inactive = no such curve, though single readings can be large or run the other way. Where a SMILES comes first, the peptide text is derived from it. [ ]: non-standard residue; d: D form. Hyp = O=C(O)[CH]1C[CH](O)CN1; Phe(ol) = N[CH](CO)Cc1ccccc1; Iva = CC[C](C)(N)C(=O)O; Aib = CC(C)(N)C(=O)O
Potency is read from the fitted curve at half-maximal effect.

The subject of the assay is Zika virus NS2B-NS3 protease (unlinked complex). In words: Primary screen GU Rhodamine qHTS for Zika virus inhibitors: Unlinked NS2B-NS3 protease assay (AID 1347159). Also: nearly all actives have a fitted effect of over 60% in size. Conditions: Recombinant ZIKV NS2B-NS3 protease, Rhodamine110 substrate fluorescence; series mostly up to 107 µM. The procedure, abridged:
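Compounds, tested up to 114 microM, were incubated for 15 minutes with 25 nM unlinked NS2B-NS3 protease at pH 8.0. Cleavage of 1.5 microM Rhodamine110 substrate was then followed by fluorescence for 15 minutes.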
Background: In qHTS, concentration-response curves come from the screen itself.
`O=C(N[C@H]1CCN(C(=O)c2cc(C(F)(F)F)cc(C(F)(F)F)c2)[C@H](Cc2ccc(Cl)cc2)C1)c1ccnc2ccccc12`: the Potency result was “inactive”.

Take `COc1ccc(C2=NC(c3ccc(Cl)cc3)C(c3ccc(Cl)cc3)N2C(=O)N2CCNC(=O)C2)c(OC(C)C)c1` (centres undefined): the Potency result is “inactive”. As for `CCC(C)(NC(=O)C(CCC(N)=O)NC(=O)C1CC(O)CN1C(=O)C(C)(C)NC(=O)C(C)(C)NC(=O)C(CC(C)C)NC(=O)CNC(=O)C(NC(=O)C(C)(C)NC(=O)C(C)(C)NC(=O)C(C)(C)NC(=O)C(Cc1ccccc1)NC(C)=O)C(C)C)C(=O)N1CC(O)CC1C(=O)NC(C)(C)C(=O)NC(CO)Cc1ccccc1` (centres undefined) (Ac-F[Aib][Aib][Aib]VGL[Aib][Aib][Hyp]Q[Iva][Hyp][Aib][Phe(ol)]; configuration not given here), the activity change, negative = inhibition was 8.8% [at 19.1 µM]. For `O=C(Nc1ccc(Cl)cc1)Nc1cccc(-c2cccc(N3CCCC3)n2)c1`, the Potency result was “inactive”.

Regarding `CCC(C)C(=O)Oc1cc(C)ccc1C1(COC(=O)C(C)C)CO1` (centres undefined), the Potency result was “inactive”. Same read-out and setting: then `COc1cc2c(c(OC)c1CC=C(C)C)C[C@H](c1ccc(O)c(CC=C(C)C)c1O)CO2`, with 17.8 µM (active); and `CC(C)(N)c1ncc(-c2ccc(OC(F)(F)F)cc2)[nH]1`, with “inactive”.

Turning to `C#Cc1cccc(Nc2nc3cc(C(=O)O)ccc3c3cncnc23)c1`, the Potency is 11.2 µM (active). On the same count and under the same terms, then `COc1cccc(N2CCN(C3=Nc4c(F)cccc4[C@H](CC(=O)O)N3c3cc(C(F)(F)F)ccc3OC)CC2)c1`, with 25.1 µM (active); and `CC(C)n1nc(C#Cc2ccccc2)c2c(N)ncnc21`, with “inactive”; and `CCn1c(=O)c(-c2ccc(Cl)cc2Cl)cc2cnc(Nc3ccc(N4CCNCC4)c(F)c3)nc21`, with “inactive”. Still for that read-out and setting: then `C[C@H]1CC[C@@]2(OC1)O[C@H]1CC3[C@@H]4CC[C@@H]5C[C@@H](O[C@@H]6O[C@H](CO)[C@@H](O[C@@H]7O[C@@H](C)[C@H](O)[C@@H](O)[C@H]7O)[C@H](O)[C@H]6O[C@@H]6O[C@H](CO)[C@@H](O)[C@H](O)[C@H]6O)CC[C@]5(C)C4CC[C@]3(C)[C@H]1[C@@H]2C` (some centres undefined), with “inactive”; and `O=c1[nH]c2ccccc2n1CCN1CCN(c2cccc(C(F)(F)F)c2)CC1`, with “inactive”.

`C=C1C(=O)OC2CC(C)=C(C(C)CCCOC(C)=O)C(OC(=O)CC(C)CC)C12` (centres undefined): the Potency entry was “inactive”. Regarding `CC1(C)CCC(C)(C)c2cc(C#Cc3ccc(C(=O)O)cc3)ccc21`, the Potency was 1.58 µM (active). As to `Cn1cc(C2=C(c3coc4ccccc34)C(=O)NC2=O)c2cc(Br)ccc21`, the Potency was 25.1 µM (active). Still for that read-out and setting: as for `CC(=O)[C@H]1CC[C@H]2[C@@H]3CC=C4C[C@@H](OS(=O)(=O)O)CC[C@]4(C)[C@H]3CC[C@]12C`, the figure is 17.8 µM (active); as for `C=CC(C)(C)C12CC3C(=O)N4C(CC5(C(C)(C)C=C)c6ccccc6NC45)C(=O)N3C1Nc1ccccc12` (centres undefined), “inactive”; as for `CO[C@@H]1[C@H](O)CCC2(CO2)[C@H]1[C@@]1(C)O[C@@H]1CC=C(C)C` (some centres undefined), “inactive”. On the same count and under the same terms, as for `N#Cc1cccc(C(=O)Nc2cc(-c3ccccc3)nn2-c2ccccc2)c1`, the entry is “inactive”. Still for that read-out and setting: as for `CC(=O)c1ccc2c(c1)[C@H](NC(=O)c1ccc(F)c(Cl)c1)[C@H](O)C(C)(C)O2`, the entry is “inactive”; as for `CC[C@@H](C)Nc1cc(C(=O)NC2CC3CC[C@@H](C2)N3c2ccc(C(=O)C3CC3)cn2)c(C)cc1C(N)=O` (some centres undefined), “inactive”. Regarding `C=C1CCC[C@]2(C)CC/C(=C(/CO)C(=O)OC)C[C@@H]12`, the Potency was 20 µM (active). Same read-out and setting: as for `COCCCNC(=O)c1ccc(Cn2c(=O)c3ccccc3n(Cc3ccc(C(C)C)cc3)c2=O)cc1`, the entry is “inactive”; as for `C=C(C=O)[C@]1(O)C[C@@]2(C)C(=CC1=O)C=C[C@H](OC(=O)/C=C/C=C/[C@H](C)CC)[C@@H]2C`, 8.91 µM (active); as for `CC(=O)O[C@H]1[C@H](O)C[C@@]2(C)C(CC[C@]3(C)C2CC=C2C4CC(C)(C)CC[C@]4(C(=O)O)CC[C@]23C)C1(C)C` (some centres undefined), 7.94 µM (active).

With `Cc1c(F)ccc(C(=O)Nc2cc([N+](=O)[O-])ccc2N2CCN(C)CC2)c1Cl`, the Potency result is “inactive”. As to `CC[C@@H](Nc1c(Nc2cccc(C(=O)N(C)C)c2O)c(=O)c1=O)c1cc(C(C)C)co1`, the Potency is 22.4 µM (active). Same read-out and setting: as for `COc1c(C)cc(NC(=O)c2nn(Cc3ccc(F)cc3)c3c2CN(C(=O)c2ccc[nH]2)C[C@]3(C)C(N)=O)cc1C`, the entry is “inactive”.

As to `CCOc1cc(C(C)(C)C)ccc1C1=NC(C)(c2ccc(Cl)cc2)C(C)(c2ccc(Cl)cc2)N1C(=O)N1CCN(CCCS(C)(=O)=O)CC1` (centres undefined), the Potency entry was “inactive”. As to `CC12CCC3C1C(c1c(cc(O)c(C(=O)c4ccccc4)c1O)O2)C3(C)C` (centres undefined), the Potency was 8.91 µM (active). Take `C=C(C(=O)OC)[C@@H]1CC=C2C=CC(=O)[C@H](C)[C@@]2(C)C1`: the Potency result is “inactive”. Still for that read-out and setting: as for `O=C(O)CSc1cc(NS(=O)(=O)c2ccc(Br)cc2)c2ccccc2c1O`, the figure is 3.16 µM (active); as for `C=C(CCC1C(C)(O)CCC2C(C)(C)C(O)CCC12C)C(O)CO` (centres undefined), 39.8 µM (active); as for `CC(C)(C)c1ccc(C(=O)Nc2cc(Cl)c(Br)cc2C(=O)O)cc1`, 2.51 µM (active). On the same count and under the same terms, as for `COc1ccc2nc3n[nH]c(C)c3c(NCCOCCO)c2c1`, the entry is “inactive”; as for `O=C(Nc1ccn(Cc2ccc(O)cc2C(F)(F)F)n1)c1c(F)cccc1F`, “inactive”; as for `COc1ccc(-c2ccc3c(N4CCOCC4C)nc(N4CCOCC4C)nc3n2)cc1CO` (centres undefined), “inactive”. Same read-out and setting: then `O=C(N[C@H](Cc1cscn1)C(=O)N[C@@H](CC1CCCCC1)[C@@H](O)[C@@H](O)C1CC1)c1nc2ccccc2[nH]1`, with “inactive”.
